G9a block – G9a (human) methyltransferase inhibition | hit rate 8.8% among 350,000 | G9a H3K9 monomethylation, AlphaScreen, 2 h | AID 504332 | Q96KQ7 | Potency, µM (top dose mostly 102 µM), inactives show top-dose activity, negative = inhibition, most hits filed as inhibitors; note: % is set by controls: 0 for no effect and ±100 for the full control effect; nearly all actives have a fitted effect of over 75% in size
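Compounds were preincubated with 20 nM G9a for 15 min, after which biotinylated H3K9 peptide (500 nM) and SAM (20 uM) started a 2 h room-temperature reaction. Monomethylated product was quantified by antibody-based AlphaScreen chemiluminescence.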
HP1b binding inh – blocks HP1-beta chromodomain binding to methylated histone tails | P83916 | AlphaScreen HP1-beta / biotin-H3K9me3 peptide binding | Potency, µM (top dose mostly 114 µM), inactives show at the highest dose activity change, negative = inhibition, usual class: inhibitors | hit rate 0.56% among 390,000 | AID 540317; note: nearly all actives have a fitted effect of over 70% in size
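AlphaScreen: HP1-beta (50 nM) preformed 30 min with biotin-H3(1-18)K9me3 peptide (50 nM) in PBS pH 7.4, 0.01% Tween-20. Compound added for 30 min at RT, then streptavidin donor/nickel chelate acceptor beads (10 ug/mL) for 30 min.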
JMJD2A Tudor inh – inhibitors of human JMJD2A Tudor domain. O75164. AlphaScreen JMJD2A-Tudor / H3K4me3 peptide binding. Potency, µM (highest dose often 114 µM), inactives show at the highest dose activity change, negative = inhibition, actives largely listed as inhibitors. hit rate 4.4% among 390,000. AID 504339; note: % is set by controls: 0 for no effect and ±100 for the full control effect; nearly all actives have a fitted effect of over 50% in size
L3MBTL1 block – L3MBTL1 (human) inhibition | Q9Y468 | AlphaScreen L3MBTL1–H3K9me1 peptide binding | Potency, µM (top dose mostly 57.1 µM), for the others: at the highest dose activity, negative = inhibition, hits mostly inhibitors | hit rate 0.66% among 230,000; note: % is set by controls: 0 for no effect and ±100 for the full control effect; nearly all actives have a fitted effect of over 60% in size
Target sequence (Q9Y468 whole entry, looked up): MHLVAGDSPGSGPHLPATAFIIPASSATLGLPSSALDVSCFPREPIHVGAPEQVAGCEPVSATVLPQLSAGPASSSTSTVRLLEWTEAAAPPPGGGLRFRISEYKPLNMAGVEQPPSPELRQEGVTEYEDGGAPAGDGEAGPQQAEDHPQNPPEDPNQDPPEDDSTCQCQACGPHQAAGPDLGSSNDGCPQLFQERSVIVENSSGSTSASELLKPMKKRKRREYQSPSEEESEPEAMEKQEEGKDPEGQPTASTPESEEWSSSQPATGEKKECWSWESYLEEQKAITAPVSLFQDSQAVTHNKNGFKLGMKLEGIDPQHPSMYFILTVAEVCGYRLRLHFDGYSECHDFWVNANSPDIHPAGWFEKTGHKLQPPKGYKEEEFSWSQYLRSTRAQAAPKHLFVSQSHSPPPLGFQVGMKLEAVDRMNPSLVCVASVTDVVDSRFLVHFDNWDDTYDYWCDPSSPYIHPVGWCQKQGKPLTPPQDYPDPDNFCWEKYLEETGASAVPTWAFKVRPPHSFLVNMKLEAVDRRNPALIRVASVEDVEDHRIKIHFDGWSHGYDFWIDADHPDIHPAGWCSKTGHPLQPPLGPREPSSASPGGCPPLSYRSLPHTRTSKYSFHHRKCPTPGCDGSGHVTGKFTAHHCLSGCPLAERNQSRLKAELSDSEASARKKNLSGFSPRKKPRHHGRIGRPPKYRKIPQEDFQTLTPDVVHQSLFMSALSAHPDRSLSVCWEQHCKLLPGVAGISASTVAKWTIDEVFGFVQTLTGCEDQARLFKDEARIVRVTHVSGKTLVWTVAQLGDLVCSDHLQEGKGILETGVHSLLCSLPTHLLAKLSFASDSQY
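Read-out is AlphaScreen signal from streptavidin donor and nickel chelate acceptor beads (10 ug/mL final each) bridging L3MBTL1 (50 nM) and biotinylated K9-monomethylated H3(1-15) peptide (75 nM), after 30 min compound exposure at room temperature.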
BAZ2B block – inhibitors of human BAZ2B bromodomain | Q9UIF8 | AlphaScreen BAZ2B-H3K14Ac peptide displacement | hit rate 4.4% among 360,000 | Potency, µM (doses to about 114 µM), without a hit: at the highest dose activity change, negative = inhibition, actives largely listed as inhibitors | AID 504333; note: % is set by controls: 0 for no effect and ±100 for the full control effect; nearly all actives have a fitted effect of over 60% in size
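AlphaScreen luminescence quantifies BAZ2B engagement of H3K14Ac peptide; the protein and biotinylated peptide are both at 50 nM final, buffer PBS pH 7.4 with 0.01% Tween-20, all steps at room temperature.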
GLS inh – inhibitors of human glutaminase (GLS). O94925. GLS enzymatic activity, qHTS titration. Potency, µM (series often up to 45.5 µM), for inactives: top-dose activity change, negative = inhibition, most hits filed as inhibitors. hit rate 0.21% among 410,000. AID 624170; note: % is set by controls: 0 for no effect and ±100 for the full control effect
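Enzyme dispensed in phosphate buffer (45 mM, pH 8.2, 0.02% Tween-20), compounds pinned in, then 1 mM L-glutamine solution and the glutamate oxidase–HRP–Amplex Red mix added; fluorescence read immediately and again after 30 min at room temperature.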
Active calls of the source: *; ? = inconclusive; / = no result shown; [ ] = dose if it differs, or a comment. The list is not random: actives were taken first. Their share in the collection is about 10%. Calls come from the whole dose curve; as a rule, active = well fitted curve in the direction sought with a large enough effect; inconclusive = small, poorly fitted or top-dose-only effect, or another doubt; inactive = no such curve, though single readings can be large; an effect the other way counts as inactive or inconclusive. Potency is the fitted concentration of half-maximal effect.

SMILES	G9a block	HP1b binding inh	JMJD2A Tudor inh	L3MBTL1 block	BAZ2B block	GLS inh
Cc1cc(C)cc(NC(=O)N2CCC3(CC2)Oc2ccccc2C(=O)N3Cc2ccccc2F)c1	-23%[59 µM]	12%	-22%	/	2%	-13%
O=C(CCc1ccccc1)NC(=S)Nc1cc(C(F)(F)F)ccc1N1CCOCC1	15%[0.501 µM]	14%	-24%	-3%	-33%	-2%
NS(=O)(=O)c1ccc(NC(=O)CN2CCCc3ccccc32)cc1	28µM*	9%	-20%	/	-26%	-10%
C/C(=N\NC(=O)c1cc(O)ccc1O)c1cccc(NC(=O)c2cccc(Cl)c2)c1	?	-1%	?	/	?	-29%
CCCc1cc(=O)oc2c3c(ccc12)OCN(Cc1ccccc1OC)C3	-2%[59 µM]	45%	7%	/	0%	8%
NC(=S)N/N=C1/CCSc2ccc3ccccc3c21	45µM*	?	-11%[11.4 µM]	?	50µM*	-18%
Cc1cc(OCC(=O)Nc2cc(-c3nc4ncccc4o3)ccc2C)ccc1Cl	-10%[59 µM]	-5%	-30%	/	-14%	-8%
CC(=O)c1ccc(S(=O)(=O)N2CCN(C(=O)c3ccc(N)c([N+](=O)[O-])c3)CC2)cc1	40%[12.7 µM]	24%	-30%	-4%	4%	0%
CCn1c(CC2C(=O)Nc3ccccc32)nc2ccccc2c1=O (stereo not given)	-4%[59 µM]	-1%	-23%	/	-6%	-1%
COCCn1c(SCC(=O)NC2CCCCC2)nc2c(c1=O)SCC2	8%	19%	-19%	/	-22%	4%
Cc1c(N)cc(N)cc1C(=O)O	79µM*	1%	-12%	/	-35%	-17%
Cn1nnnc1SCC1=C(C(=O)O)N2C(=O)C(NC(=O)Cn3nc(C(F)F)cc3C3CC3)C2SC1 (stereo not given)	?	25%	-18%	/	71µM*	-1%
CC(=O)N1CCN(c2ccc(NCc3ccccc3)cc2)CC1	14µM*	-8%	?	-5%	?	63%
O=C(O)CC(C(=O)O)N1C(=O)/C(=C/c2ccc(-c3nc4ccccc4s3)o2)SC1=S (stereo not given)	5µM*	28µM*	50µM*	4.5µM*	50µM*	11µM*
CCOc1ccc(NC(=O)c2oc3ccccc3c2NC(=O)c2ccc(OC)cc2OC)cc1	-26%[59 µM]	59%	-7%	/	-27%	1%
CCN(C(=O)c1cn(-c2cccc(OC)c2)c(=O)c2ccccc12)c1ccccc1C	-4%[59 µM]	16%	-12%	/	4%	4%
O=c1[nH]c2ccc(NCc3ccccc3OCc3ccc(Cl)cc3)cc2[nH]1	25µM*	?	28µM*	?	22µM*	16%
CCOC(=O)C1=C(C)NC2=C(C(=O)c3ccccc32)C1c1cccc2ccccc12 (stereo not given)	-36%[12.7 µM]	?	20µM*	/	35µM*	-24%
O=C(O)c1ccc2c(c1)C(=O)N([C@H](Cc1ccc(O)cc1)C(=O)O)C2=O	-3%[12.7 µM]	/	-30%	14%	-18%	/
Cn1c(-n2cccc2)c(-c2c(-c3ccccc3)[nH]c3c2c(=O)[nH]c(=O)n3C)c(=O)[nH]c1=O	-4%[12.7 µM]	-7%	-31%	14µM*	79µM*	-11%
CCN(CC(=O)Nc1ccc(NC(C)=O)cc1)C(=O)CSc1ncnc2sc(C)c(C)c12	13µM*	8%	?	-28%	-32%	1%
O=[N+]([O-])c1cc(S(=O)(=O)O)cc([N+](=O)[O-])c1NN(c1ccccc1)c1ccccc1	50µM*	7%	?	/	-37%	40%
Cc1ccc(-c2csc(N3CCC[C@@H]3C(=O)NCCn3c(C(F)(F)F)nc4ccccc43)n2)cc1	?	-14%	?	-6%	?	4%
Cc1oc(C)c2c(=O)cc(-c3ccc4c(c3)OCO4)cc(OC(=O)c3ccccc3Br)c12	13µM*	-16%	?	/	?	6%
CCC(=O)N1CCc2cc(Br)cc(S(=O)(=O)N3CCN(c4cccc(Cl)c4)CC3)c21	5%[59 µM]	22%	-17%	/	1%	6%
SMILES	G9a block	HP1b binding inh	JMJD2A Tudor inh	L3MBTL1 block	BAZ2B block	GLS inh
CCOC(=O)N1CCN(Cc2nc3cc(NC(=O)c4ccccc4OC)ccc3n2C(C)C)CC1	?	24%	50µM*	/	79µM*	-6%
Cc1nc(SCC(=O)NC(=O)NC2CCCCC2)nc(C)c1C	14µM*	38%	-26%	/	11%	-10%
Cc1[nH]n(-c2ccccc2)c(=O)c1N=Nc1ccc(C(=O)O)cc1	79µM*	4%	?	/	-38%	19%
Cc1cccc(OC(=O)CSc2nnc(-c3cccs3)o2)c1C	?	33%	2%	/	3%	-2%
CCCSCCCNC(=O)CN1C(=O)CCn2nc(-c3cn(C)c4ccccc34)cc21	-23%[59 µM]	10%[57 µM]	?	/	-27%	5%
O=C(CSc1ccccc1)Nc1ccc2c(c1)OCO2	3%	13%	1%	/	0%	-1%
CN(c1ccccc1)S(=O)(=O)c1ccc(Cl)c(C(=O)Nc2ccc(N3CCOCC3)cc2)c1	50µM*	-4%	?	-20%	?	15%
O=C(C(Cl)c1ccccc1)N1CCOCC1 (stereo not given)	22µM*	-11%	-18%	/	30%	4%
COc1cccc(CSc2nc3n(n2)C(c2cccs2)C(C(=O)Nc2ccccc2C)=C(C)N3)c1 (stereo not given)	5%[59 µM]	6%	-15%	/	1%	21%
COc1c(Br)cc(Br)cc1/C=N/n1c(C)nnc1C	-34%[12.7 µM]	?	40µM*	/	-4%	50%
Cc1nnc2sc(SCC(=O)Nc3cccc(Cl)c3)nn2c1=O	6%	57%	?	/	40µM*	-3%
Cc1cccc(NC(=O)N2CCCc3ccccc32)c1C	/	55%	-11%	/	-5%	-11%
CCS(=O)(=O)n1nc(C(=O)N2CCOCC2)nc1N	?	25%	89µM*	6%	?	-2%
O=C(O)c1ccccc1C(=O)Nc1ccc(S(=O)(=O)Nc2nccs2)cc1	-28%[59 µM]	17%	-17%	10%	50µM*	8%
CN(CC(=O)Nc1cccc(F)c1)CC(=O)Nc1ccccc1Oc1ccccc1	8.9µM*	?	10µM*	/	25µM*	-1%
O=C(c1ccc2c3c(cccc13)CC2)C1CCCN(C(=O)c2cccnc2)C1 (stereo not given)	?	33%	-26%	-9%	-25%	-3%
O=C(CNc1ccc(Br)cc1)c1ccc(O)cc1	45µM*	-13%	?	/	1%	0%
CNc1ccc(Oc2nc([N+](=O)[O-])nn2C)cc1	50µM*	31%	-13%	-6%	-21%	5%
Cc1nc2cc(C(=O)OCC(=O)Nc3cccc(Cl)c3)ccc2n1-c1ccccc1	50µM*	45%	-23%[57.1 µM]	-9%	5%	2%
CC1CCC(N2CCN(c3ccc([N+](=O)[O-])cc3)CC2)CC1 (stereo not given)	/	?	?	-9%	-36%	3%
COc1ccc(OC)c(NC(=S)Nc2ccccc2)c1	-49%	16%	-23%	-7%	-33%	0%
CCOC(=O)c1cccc(NC(=O)c2cc3c(Cl)nc4ccc(C)cc4c3s2)c1	-24%[59 µM]	33%	-2%	/	-5%	2%
